Source: ChEMBL document CHEMBL3988442, “University of Dundee, Small-Polar-MMV Screening Library” (2021)
For some assays here: Entries with a potency or affinity are not part of this list.

Columns and labels:
Set-up in all cases: scale not given: direction of the effect not stated beside the values
[1] = biological target: Protein translocase subunit SecA (Escherichia coli (strain K12)) (UniProt P10408); assay: Assay to Identify E. coli SecA ATPase Inhibitors; assay type: functional; conditions: 30 µM
Protein translocase subunit SecA (Escherichia coli (strain K12)), sequence (P10408 whole entry): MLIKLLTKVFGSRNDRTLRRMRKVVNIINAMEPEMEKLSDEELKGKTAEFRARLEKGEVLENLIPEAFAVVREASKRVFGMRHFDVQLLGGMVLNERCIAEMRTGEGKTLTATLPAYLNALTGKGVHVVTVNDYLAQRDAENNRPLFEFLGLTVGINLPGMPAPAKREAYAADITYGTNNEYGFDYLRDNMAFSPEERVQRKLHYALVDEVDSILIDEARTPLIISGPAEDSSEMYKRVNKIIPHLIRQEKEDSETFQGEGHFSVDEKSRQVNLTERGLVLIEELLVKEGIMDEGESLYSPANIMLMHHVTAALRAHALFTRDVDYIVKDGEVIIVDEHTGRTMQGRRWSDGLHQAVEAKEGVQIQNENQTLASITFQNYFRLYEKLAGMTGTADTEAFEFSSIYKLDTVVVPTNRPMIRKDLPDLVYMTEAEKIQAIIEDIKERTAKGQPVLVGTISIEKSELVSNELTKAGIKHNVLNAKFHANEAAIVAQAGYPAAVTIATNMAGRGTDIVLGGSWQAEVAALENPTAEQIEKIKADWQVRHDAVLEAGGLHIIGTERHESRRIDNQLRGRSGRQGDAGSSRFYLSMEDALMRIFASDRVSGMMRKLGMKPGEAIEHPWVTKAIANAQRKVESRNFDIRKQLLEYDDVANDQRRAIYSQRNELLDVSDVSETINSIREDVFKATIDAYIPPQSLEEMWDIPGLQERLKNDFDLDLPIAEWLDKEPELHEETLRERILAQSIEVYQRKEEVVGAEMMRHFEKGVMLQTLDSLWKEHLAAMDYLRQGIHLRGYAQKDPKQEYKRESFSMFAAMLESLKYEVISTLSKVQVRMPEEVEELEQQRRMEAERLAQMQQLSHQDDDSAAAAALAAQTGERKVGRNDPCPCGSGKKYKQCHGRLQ

[2] = biological target: T1, Ubiquitin-activating enzyme e1, putative (Leishmania donovani (strain BPK282A1)) (UniProt E9BSI1); assay: Leishmania donovani Ubiquitin Activating Enzyme (LdE1); assay type: functional; conditions: 30 µM
T1 sequence (whole entry): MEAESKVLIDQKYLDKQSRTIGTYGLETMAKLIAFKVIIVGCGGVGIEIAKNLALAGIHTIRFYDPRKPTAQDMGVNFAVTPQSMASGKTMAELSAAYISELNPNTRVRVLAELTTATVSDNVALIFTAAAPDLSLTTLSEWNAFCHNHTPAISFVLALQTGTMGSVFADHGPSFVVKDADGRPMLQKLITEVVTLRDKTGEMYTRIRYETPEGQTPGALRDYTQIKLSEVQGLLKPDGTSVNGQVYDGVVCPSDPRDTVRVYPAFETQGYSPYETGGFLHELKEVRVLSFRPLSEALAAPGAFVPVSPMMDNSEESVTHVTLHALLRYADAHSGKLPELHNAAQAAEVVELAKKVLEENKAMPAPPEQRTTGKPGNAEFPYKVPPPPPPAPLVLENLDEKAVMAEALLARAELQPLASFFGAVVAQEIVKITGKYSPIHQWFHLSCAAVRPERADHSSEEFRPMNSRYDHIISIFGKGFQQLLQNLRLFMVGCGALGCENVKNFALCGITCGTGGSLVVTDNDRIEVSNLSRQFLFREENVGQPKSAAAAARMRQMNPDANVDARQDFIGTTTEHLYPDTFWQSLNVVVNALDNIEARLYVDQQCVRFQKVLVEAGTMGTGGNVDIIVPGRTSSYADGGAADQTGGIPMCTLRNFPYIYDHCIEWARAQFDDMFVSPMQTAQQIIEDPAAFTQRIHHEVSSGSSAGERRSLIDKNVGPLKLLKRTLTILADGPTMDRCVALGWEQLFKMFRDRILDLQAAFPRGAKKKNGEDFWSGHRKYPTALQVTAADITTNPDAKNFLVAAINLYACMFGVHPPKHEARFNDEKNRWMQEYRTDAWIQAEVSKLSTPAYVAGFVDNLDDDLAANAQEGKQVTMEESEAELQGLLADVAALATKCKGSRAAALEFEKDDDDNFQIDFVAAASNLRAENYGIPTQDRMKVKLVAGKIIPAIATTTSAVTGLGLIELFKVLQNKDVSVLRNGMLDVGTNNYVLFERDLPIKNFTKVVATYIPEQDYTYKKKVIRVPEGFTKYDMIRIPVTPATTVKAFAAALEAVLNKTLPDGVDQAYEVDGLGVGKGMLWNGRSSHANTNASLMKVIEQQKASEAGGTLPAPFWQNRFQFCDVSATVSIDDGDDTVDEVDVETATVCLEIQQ

[3] = biological target: Sialic acid-binding Ig-like lectin 9 (Homo sapiens) (UniProt Q9Y336); assay: Hs-Siglec9 ALPHAscreen SOP 20170721; conditions: 10 µM
Sialic acid-binding Ig-like lectin 9 (Homo sapiens), sequence (Q9Y336 whole entry): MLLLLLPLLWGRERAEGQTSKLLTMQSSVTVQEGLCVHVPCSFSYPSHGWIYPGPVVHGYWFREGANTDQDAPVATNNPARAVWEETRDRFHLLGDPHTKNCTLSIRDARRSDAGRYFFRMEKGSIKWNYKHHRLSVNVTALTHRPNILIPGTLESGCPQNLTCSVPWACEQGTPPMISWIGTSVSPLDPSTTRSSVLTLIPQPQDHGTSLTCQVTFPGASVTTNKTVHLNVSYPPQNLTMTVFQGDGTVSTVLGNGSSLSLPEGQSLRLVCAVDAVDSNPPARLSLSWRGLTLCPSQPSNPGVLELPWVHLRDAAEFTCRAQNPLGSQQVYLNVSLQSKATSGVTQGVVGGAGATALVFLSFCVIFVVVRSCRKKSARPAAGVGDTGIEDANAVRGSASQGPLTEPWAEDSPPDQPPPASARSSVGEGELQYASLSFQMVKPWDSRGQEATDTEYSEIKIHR

Trypanosoma cruzi = assay: Trypanosoma cruzi phosphomannomutase and mannose-1-phosphate guanylyltransferase assay; assay type: functional; conditions: 10 µM
[4] = biological target: T2, Arginase-2, mitochondrial (Homo sapiens) (UniProt P78540); assay: in vitro enzyme assay to detect the production of urea directly proportional to the activity of Arginase II; assay type: functional; conditions: 33.3 µM; note: in the data most compounds retested in dose-response had high values
T2 sequence (whole entry): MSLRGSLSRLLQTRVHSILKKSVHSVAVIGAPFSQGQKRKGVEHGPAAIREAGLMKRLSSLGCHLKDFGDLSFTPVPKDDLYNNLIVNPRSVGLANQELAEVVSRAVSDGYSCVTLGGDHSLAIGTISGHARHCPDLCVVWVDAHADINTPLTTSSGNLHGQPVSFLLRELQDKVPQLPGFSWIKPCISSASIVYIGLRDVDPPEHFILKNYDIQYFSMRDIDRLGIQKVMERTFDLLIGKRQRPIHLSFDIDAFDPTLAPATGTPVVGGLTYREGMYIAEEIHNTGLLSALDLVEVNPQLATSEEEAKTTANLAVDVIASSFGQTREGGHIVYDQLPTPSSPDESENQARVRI

[5] = biological target: T3, Proteasome subunit beta (Trypanosoma cruzi) (UniProt O96673); assay: Trypanosoma cruzi proteasome chymotrypsin-like activity (TcProtChymo) assay.; note: in the data most compounds retested in dose-response had high values; assay type: functional; conditions: 9.37 µM
T3 sequence (whole entry): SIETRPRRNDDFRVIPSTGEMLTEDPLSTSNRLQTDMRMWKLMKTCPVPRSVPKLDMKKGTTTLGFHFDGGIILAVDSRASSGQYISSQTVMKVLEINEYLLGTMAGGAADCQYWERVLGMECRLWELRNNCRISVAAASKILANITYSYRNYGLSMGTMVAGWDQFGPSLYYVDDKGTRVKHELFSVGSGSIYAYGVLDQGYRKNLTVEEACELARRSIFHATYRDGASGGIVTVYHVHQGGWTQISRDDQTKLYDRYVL

Homo sapiens = organism: Homo sapiens; assay: To identify inhibition of the IFN signalling (Jak-Stat) pathway via expression of an eGFP reporter gene under the control of an IFN-stimulated response element (ISRE) containing MxA promoter.; assay type: functional; conditions: 30 µM
[6] = biological target: T4, Tyrosyl-tRNA synthetase, putative (Trypanosoma cruzi (strain CL Brener)) (UniProt Q4DSP6); assay: Trypanosoma cruzi tyrosyl tRNA synthetase (TcYRS) _High Tyrosine SOP; assay type: functional; conditions: 30 µM; note: in the data most compounds retested in dose-response had high values
T4 sequence (whole entry): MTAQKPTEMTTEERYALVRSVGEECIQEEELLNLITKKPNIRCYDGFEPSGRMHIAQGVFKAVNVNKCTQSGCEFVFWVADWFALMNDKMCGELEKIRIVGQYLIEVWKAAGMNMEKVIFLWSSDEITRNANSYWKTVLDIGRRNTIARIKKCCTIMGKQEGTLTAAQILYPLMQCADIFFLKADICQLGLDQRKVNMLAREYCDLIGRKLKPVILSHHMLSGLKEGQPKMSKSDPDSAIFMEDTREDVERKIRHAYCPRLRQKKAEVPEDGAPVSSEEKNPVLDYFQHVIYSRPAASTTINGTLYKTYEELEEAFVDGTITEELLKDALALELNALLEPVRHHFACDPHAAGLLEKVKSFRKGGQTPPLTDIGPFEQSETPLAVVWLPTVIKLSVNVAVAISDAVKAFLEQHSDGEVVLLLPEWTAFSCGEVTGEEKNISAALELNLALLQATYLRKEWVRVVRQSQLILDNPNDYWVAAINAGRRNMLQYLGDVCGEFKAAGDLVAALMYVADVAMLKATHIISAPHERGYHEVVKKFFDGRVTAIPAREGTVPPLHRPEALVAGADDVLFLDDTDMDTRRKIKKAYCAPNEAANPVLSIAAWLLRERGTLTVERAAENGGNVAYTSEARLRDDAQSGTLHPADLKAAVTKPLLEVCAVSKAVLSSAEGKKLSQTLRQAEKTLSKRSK

[7] = biological target: T4, Tyrosyl-tRNA synthetase, putative (Trypanosoma cruzi (strain CL Brener)); assay: Trypanosoma cruzi tyrosyl tRNA synthetase (TcYRS) SOP; assay type: functional; conditions: 30 µM
[8] = biological target: Chromo domain-containing protein 1 (Saccharomyces cerevisiae (strain ATCC 204508 / S288c) (Baker's yeast)) (UniProt P32657); assay: ScCHD-1 Enzyme Inhibition Assay; assay type: functional; conditions: 30 µM; note: in the data most compounds retested in dose-response had high values
Chromo domain-containing protein 1 (Saccharomyces cerevisiae (strain ATCC 204508 / S288c) (Baker's yeast)), sequence (P32657 whole entry, the tested form may be a part): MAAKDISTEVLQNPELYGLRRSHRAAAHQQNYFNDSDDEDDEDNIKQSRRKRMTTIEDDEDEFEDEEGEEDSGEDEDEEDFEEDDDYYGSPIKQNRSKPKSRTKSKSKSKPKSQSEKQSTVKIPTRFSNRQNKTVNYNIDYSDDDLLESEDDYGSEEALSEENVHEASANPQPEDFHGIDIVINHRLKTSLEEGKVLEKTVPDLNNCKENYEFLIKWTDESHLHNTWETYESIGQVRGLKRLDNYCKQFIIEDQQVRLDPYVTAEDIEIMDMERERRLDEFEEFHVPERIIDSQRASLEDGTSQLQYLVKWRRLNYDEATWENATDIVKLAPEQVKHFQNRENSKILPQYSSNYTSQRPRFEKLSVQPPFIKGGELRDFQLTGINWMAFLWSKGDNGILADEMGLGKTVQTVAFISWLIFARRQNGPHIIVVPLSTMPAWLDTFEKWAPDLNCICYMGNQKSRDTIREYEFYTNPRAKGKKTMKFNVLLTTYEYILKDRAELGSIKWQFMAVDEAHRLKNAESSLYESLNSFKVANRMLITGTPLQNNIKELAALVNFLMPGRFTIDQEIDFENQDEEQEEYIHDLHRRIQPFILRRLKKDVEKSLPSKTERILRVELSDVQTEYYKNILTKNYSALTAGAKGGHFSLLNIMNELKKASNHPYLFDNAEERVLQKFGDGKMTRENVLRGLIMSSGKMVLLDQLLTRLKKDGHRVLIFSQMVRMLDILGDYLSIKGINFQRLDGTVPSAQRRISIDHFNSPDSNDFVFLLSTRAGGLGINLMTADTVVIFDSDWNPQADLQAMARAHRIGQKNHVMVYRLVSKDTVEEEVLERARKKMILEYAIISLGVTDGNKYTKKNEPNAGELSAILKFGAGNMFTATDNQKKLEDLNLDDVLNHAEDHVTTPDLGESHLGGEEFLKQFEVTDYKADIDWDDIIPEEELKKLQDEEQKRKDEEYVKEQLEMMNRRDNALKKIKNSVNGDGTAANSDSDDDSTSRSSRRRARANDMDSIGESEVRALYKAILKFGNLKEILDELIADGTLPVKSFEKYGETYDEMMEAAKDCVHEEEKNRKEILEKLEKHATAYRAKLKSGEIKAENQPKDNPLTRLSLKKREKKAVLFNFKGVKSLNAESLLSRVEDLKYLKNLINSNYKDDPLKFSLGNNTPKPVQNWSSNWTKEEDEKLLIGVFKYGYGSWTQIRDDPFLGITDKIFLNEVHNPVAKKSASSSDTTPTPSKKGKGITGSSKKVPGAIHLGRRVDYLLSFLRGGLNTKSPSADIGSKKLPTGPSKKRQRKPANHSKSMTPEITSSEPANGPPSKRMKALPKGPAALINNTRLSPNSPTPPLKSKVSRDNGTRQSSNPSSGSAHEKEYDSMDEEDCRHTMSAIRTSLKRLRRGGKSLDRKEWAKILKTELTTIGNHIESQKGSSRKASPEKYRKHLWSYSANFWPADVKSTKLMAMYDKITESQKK

Row | Structure (SMILES) | Percent Effect [1] | Percent Effect [2] | Percent Effect [3] | Percent Effect (Trypanosoma cruzi) | Percent Effect [4] | Percent Effect [5] | Percent Effect (Homo sapiens) | Percent Effect [6] | Percent Effect [7] | Percent Effect [8]
1 | COc1cccc(-c2noc(C3CCN(Cc4cn(C)nc4C)C3)n2)c1 (stereo not given) | -3.83% | 14.7% | 3.58% | 5.72% | -1.33% | 14.1% | 31.6% | 6.35% | 20% | -24.7%
2 | Cc1cnn(CC2CN(CC(=O)N3CCc4ccccc43)CCO2)c1 (stereo not given) | -4.43% | 8% | 4.38% | -0.803% | 3.55% | 3.48% | 6.22% | 4.74% | -5.13% | -9.1%
3 | O=C(Cc1ccccc1Cl)N1CCCC(n2cncn2)C1 (stereo not given) | -7.8% | 5.13% | 0.737% | -2.91% | 4.51% | -2.65% | 22.2% | 2.39% | 8.43% | 1.66%
4 | NC(=O)c1ccc(S(=O)(=O)NC(=O)COc2ccc3c(c2)CCC3)cc1 | -4.96% | 7.69% | -3.01% | 8.54% | 0.82% | 4.01% | 4.26% | 3.35% | 10.8% | 6.22%
5 | CC(C)NC(=O)N1C[C@H]2C[C@H](C(=O)NCc3ccccc3)[C@@H](C1)O2 | -5.17% | -103% | -0.747% | -5.16% | -5.67% | 8.74% | 8.32% | 3.68% | 7.69% | 3.3%
6 | Cc1cc(-c2nn(C)c(Cl)c2CN2CCOCC(O)C2)no1 (stereo not given) | -4.83% | 13.5% | 10% | 4.37% | 15.7% | 13% | 15.5% | 2.66% | 17.1% | -4.79%
7 | CCn1cc(CN(C)S(=O)(=O)c2cnn(CC)c2C)c(C)n1 | 39.4% | 14.7% | -2.08% | -0.986% | 3.1% | 15.3% | 39.3% | 2.12% | 10% | -20.5%
8 | COc1ccccc1OCCN1CCCC(c2cc(C(N)=O)[nH]n2)C1 (stereo not given) | -3.66% | 2.67% | 8.25% | -3.01% | 4.43% | 12% | -0.623% | 2.63% | 5.13% | -8.44%
9 | CN(Cc1cn2ccccc2n1)C1CCCN(c2cccnn2)C1 (stereo not given) | -0.768% | 26% | -7.59% | 0.187% | -4.71% | 15.1% | -3.7% | 7.84% | 18.8% | -9.66%
10 | CCNc1cc2c(nn1)CCN(C(=O)c1ccc(CNC(C)=O)o1)C2 | -4.81% | 8% | 4.09% | -1.81% | 3.99% | 6.36% | 5.79% | 3.68% | 15.4% | -12.3%
11 | CCOc1ncccc1NC(=O)NC1CCN(S(C)(=O)=O)CC1 | -4.68% | 2.6% | -7.28% | -6.34% | -6.76% | 8.25% | 25.1% | 0.98% | 4.71% | -11.6%
12 | COc1ccccc1NC(=O)CSC1CCc2ccccc2NC1=O (stereo not given) | -4.52% | 13.5% | 8.46% | 4.17% | 17.1% | 18.3% | 13% | 5.85% | 17.1% | -4.97%
13 | Cc1ccc(CC(=O)N2CCc3nnc(N(C)C)cc3C2)cn1 | 0.88% | 20.5% | -4.67% | -0.469% | 2.05% | 13.6% | 16.2% | 6.22% | 10.8% | -4.95%
14 | Cc1cc(C)n(CC2CCCCN2CCCS(N)(=O)=O)n1 (stereo not given) | 1.22% | 18.7% | -2.13% | -2.01% | 4.88% | 12.8% | 8.38% | -0.526% | 7.69% | -8.39%
15 | CC(C)c1nc(CN(C)C2CCN(CCNS(C)(=O)=O)C2)no1 (stereo not given) | -0.486% | 15.6% | -6.45% | -5.78% | -11.7% | 12.5% | 12.2% | 3.92% | 7.06% | -13%
16 | Cc1nc(C(=O)N2CCc3c(nc(-c4ccncc4)[nH]c3=O)C2)cs1 | -4.53% | 0% | 1.7% | -2.62% | 3.85% | 11.6% | 5.04% | 5.85% | 9.76% | -3.73%
17 | COC(=O)Cn1c(=O)nc2n1C(=O)N(c1ccc(Cl)cc1)C2 | -4.67% | 2.7% | 8.46% | -8.83% | -2.45% | 10.4% | -2.27% | 0.532% | 2.44% | -2.66%
18 | Cc1noc(C)c1CN(C)CCC(=O)N1CCc2sccc2C1 | -4.9% | 0% | 7.48% | -1% | 0.444% | 8.74% | 17.8% | 4.74% | 5.13% | -7.86%
19 | O=C1CCCc2nccc(-c3ccccc3)c21 | 3.95% | 22.7% | -10% | 2.56% | 0.443% | 27.1% | 9.37% | 3.17% | -45% | -16.7%
20 | CC(C)c1noc(CCC(=O)NCC2CCOC2)n1 (stereo not given) | -1.25% | 0% | -0.749% | 0.602% | -5.32% | 10.8% | 2.04% | 8.95% | 17.9% | -9.05%
21 | O=C(CCCOc1ccccc1Cl)N1CCCC(n2cncn2)C1 (stereo not given) | -2.02% | 5.13% | -18.2% | 6.1% | -13.9% | -5.03% | -5.2% | 1.44% | 6.02% | 0.499%
22 | CN(C)C(=O)[C@@H]1C[C@@H]2CCN(Cc3ccc4c(c3)OCO4)C[C@@H]2O1 | -2.52% | -1.3% | -0.448% | -1.07% | -2.83% | 6.62% | -0.537% | -2.63% | -2.56% | -0.196%
23 | CCc1nc(C2CCCN2C(=O)c2nccnc2N)no1 (stereo not given) | -2.75% | -5.13% | -2.27% | 8.92% | 0.82% | -4.69% | -2.29% | -2.39% | 6.02% | -1.91%
